Measurements: ChEMBL document CHEMBL3433997, “St. Jude Leishmania screening dataset” (2016)

Each compound was assayed against Glucose transporter (Leishmania mexicana) (UniProt O61059) (assay: ST_JUDE_LEISH: Cytotoxicity at 2uM final concentration against transgenic Leishmania Mexicana promastigotes LmGT2 that are glucose transport deficient and complemented with the L. Mexicana glucose transporter 2. Activity is measured by DNA content using SYBR green in vitro).
Assay type: functional

Compound	inhibition [%]
NC1CCCN(Cc2ccc(-c3cccc(-c4nc5cc(F)ccc5[nH]4)c3)cc2)C1 (stereo not given)	-1.33
c1cc(CNCC2CCCO2)cc(-c2ccc(-c3nc4ccccc4[nH]3)s2)c1 (stereo not given)	-0.92
O=C(Nc1cccc(C(F)(F)F)c1)c1cccc2nc(C(F)(F)F)[nH]c12	15
COc1ccc(S(=O)(=O)NCCC2CCN(CCCCCNC(=O)C=Cc3ccc(Cl)c(Cl)c3)CC2)cc1	1.49
OC(CNc1ccnc(Nc2ccc(Cl)cc2)n1)c1cccc(C(F)(F)F)c1 (stereo not given)	0.49
CO/C(=C\C=C\c1cc2cc(Cl)c(Cl)cc2[nH]1)C(=O)NCCCN1CCN(c2cccc(CCO)c2)CC1	-0.1
O=C(NCC1CCN(Cc2ccc(F)cc2)C1)c1cc(-c2cccc(C(F)(F)F)c2)cs1 (stereo not given)	-6.61
CCCCCCCN1CC[C@@H](CCCc2ccnc3ccc(OCC4CCCNC4)cc23)[C@@H](CC)C1 (stereo not given in full)	1.43
COc1ccc2nccc([C@@H](O)CN3CCC(NCc4cc5cc(OC(F)(F)F)ccc5[nH]4)CC3)c2c1	3.79
CNCCNCc1ccc(-c2ccc(-c3nc4ccccc4[nH]3)s2)cc1	3.75
O=C(NCCN1CCCCC1)c1cccc(Nc2nccc(Nc3ccc(Oc4ccccc4)cc3)n2)c1	-0.27
CCn1c(SCc2ccccc2)nc2c1c(=O)[nH]c(=O)n2C	-1.06
CCc1nn2c(Nc3ccncc3)cc(C)nc2c1-c1ccccc1	1.85
CCOc1c(CNCCCNc2cc(=O)c3ccccc3[nH]2)cc(I)cc1C(C)(C)C	0.27
COC(=O)c1ccc(NC(=O)Nc2cccc(CCNCc3ccccc3)c2)cc1	-1.41
